This passage reports growth results from PubChem BioAssay (NCI).

Each structure is given as a SMILES string. About 83,000 compounds went through this panel and 20% of them were active in at least one assay; those are over-represented in the sample as a whole.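 Cell lines were cultured in 96-well plates, exposed to a single compound concentration, and assessed for percent growth 48 hours later.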 Unmarked numbers belong to inactive results. Active and inactive are the calls of the source. Rule for the calls: active = growth percent below 10; inactive = the rest.

Among the test systems are HCT-15 colon; HT29 colon; SNB-75 CNS; SNB-19 CNS; U251 CNS; PC-3 prostate; SK-MEL-5 melanoma; UACC-62 melanoma; LOX IMVI melanoma; SK-MEL-28 melanoma.
What all share (experiment): NCI-60 one-dose screen, 48 h (100 = growth as untreated, 0 = no growth, -100 = all killed)
Common to all, as to conditions: 10 µM unless noted

As to `[Cl][Hg][c]1cc[c]([Hg][Cl])o1`, the growth in the experiment on HCT-15 colon is -47.3% (active); in the experiment on HT29 colon, 30.9%; in the experiment with SNB-75 CNS it was 54.4%; in the experiment on SNB-19 CNS, 15.4%; in the experiment on U251 CNS it was -40.8% (active); in the experiment with PC-3 prostate it was 51.3%. The growth is 39.7% in the experiment on SK-MEL-5 melanoma, 47.1% in the experiment on UACC-62 melanoma, -10.3% (active) with LOX IMVI melanoma and 49.1% with SK-MEL-28 melanoma.

`O=c1[nH]cc(N(CCCl)CCCl)c(=O)[nH]1`: the growth is 75.6% in the experiment on HCT-15 colon; 63.4% in the experiment with HT29 colon; 62.9% with SNB-75 CNS; 65.1% in the experiment on SNB-19 CNS; 64.7% with U251 CNS; 49.5% in the experiment on PC-3 prostate. The values for the growth in the experiment on SK-MEL-5 melanoma and with UACC-62 melanoma were 82% and 64%, respectively.

Consider `C=CC1=C[C@@H]2[C@@H]3O[C@]4(CC[C@H](O4)[C@@H](C)C[C@@H](O)C3=O)C[C@H](O)C3=NCC[C@@]32CC1`, for which the growth in the experiment on HCT-15 colon is -13.9% (active); with HT29 colon, -13.6% (active); in the experiment with SNB-75 CNS it was -95.8% (active); in the experiment on SNB-19 CNS, -16.2% (active); in the experiment with U251 CNS, -7% (active); in the experiment with PC-3 prostate, -20.1% (active). In addition, the growth in the experiment on SK-MEL-5 melanoma is -90.2% (active); with UACC-62 melanoma it was -68.3% (active); in the experiment with LOX IMVI melanoma it was -59.9% (active); in the experiment on SK-MEL-28 melanoma, -59.8% (active).

Regarding `O=[N+]([O-])c1c(Br)sc(Br)c1[N+](=O)[O-]`, the growth is -13.9% (active) with HCT-15 colon; -58% (active) in the experiment on HT29 colon; 63.1% with SNB-75 CNS; 76% in the experiment on SNB-19 CNS; -31% (active) in the experiment with U251 CNS; 67.5% in the experiment with PC-3 prostate. The growth in the experiment on SK-MEL-5 melanoma is 51.4%; in the experiment with UACC-62 melanoma it was -1.09% (active); in the experiment with LOX IMVI melanoma it was -65.3% (active); with SK-MEL-28 melanoma it was 57.3%.

Turning to `Cc1cc(N(CCCl)CCCl)ccc1C=Nc1cccnc1`, the growth with HCT-15 colon was 84.4%; with HT29 colon it was 91.6%; in the experiment with SNB-75 CNS, 60.2%; in the experiment with SNB-19 CNS, 81.2%; with U251 CNS it was 76.1%; in the experiment with PC-3 prostate, 63.1%. Besides, the growth in the experiment on SK-MEL-5 melanoma is 77.5%; in the experiment on UACC-62 melanoma it was 46.6%; with LOX IMVI melanoma, 71.6%; with SK-MEL-28 melanoma it was 97.5%.

Turning to `CC[C@H](C)[C@@H]([C@@H](CC(=O)N1CCC[C@H]1[C@H](OC)[C@@H](C)C(=O)N[C@H](C)[C@@H](O)c1ccccc1)OC)N(C)C(=O)[C@@H](NC(=O)[C@@H](NC)C(C)C)C(C)C`, the growth in the experiment with HCT-15 colon was 17.2%; in the experiment with HT29 colon it was 3.65% (active); in the experiment with SNB-75 CNS, 39%; in the experiment on SNB-19 CNS, 45.4%; with U251 CNS it was 6.43% (active); in the experiment on PC-3 prostate it was 29.1%. In addition, the growth in the experiment with SK-MEL-5 melanoma is -37.6% (active); in the experiment on UACC-62 melanoma, 47.3%; in the experiment with LOX IMVI melanoma, 19.6%; with SK-MEL-28 melanoma it was 63.5%.

As to `Cn1cc(C=O)c2nccnc21`, the growth in the experiment with HCT-15 colon is 114%; with HT29 colon, 93%; in the experiment with SNB-75 CNS, 78.5%; in the experiment with SNB-19 CNS, 110%; with U251 CNS, 97.1%; with PC-3 prostate, 107%. Further, the growth in the experiment on SK-MEL-5 melanoma was 104%; with UACC-62 melanoma it was 102%; in the experiment on LOX IMVI melanoma, 94.5%; with SK-MEL-28 melanoma, 94%.

For the compound `C=CC[PH+](c1ccccc1)c1ccccc1.C=CC[PH+](c1ccccc1)c1ccccc1.[Cl][Pt][Cl]`, the growth in the experiment with HCT-15 colon was 31.4%; with HT29 colon, 41.1%; with SNB-75 CNS it was 66.2%; with SNB-19 CNS, 70.5%; in the experiment on U251 CNS, 37.5%; in the experiment on PC-3 prostate, 54.4%. The growth with SK-MEL-5 melanoma was 85.8%; in the experiment on UACC-62 melanoma, 52.9%; in the experiment on LOX IMVI melanoma, -6.81% (active); in the experiment with SK-MEL-28 melanoma, 28.4%.

In the case of `CCC1CN1CCCCN1CC1CC` (stereo not drawn), the growth with HCT-15 colon is 88.5%; in the experiment with HT29 colon, 98.2%; in the experiment with SNB-75 CNS, 81.7%; in the experiment on SNB-19 CNS, 99.3%; with U251 CNS, 99%; with PC-3 prostate it was 98.5%. For the same compound, the growth is 99.5% with SK-MEL-5 melanoma, 97.2% in the experiment on UACC-62 melanoma, 97.7% with LOX IMVI melanoma and 90% in the experiment on SK-MEL-28 melanoma.

Regarding `CC[C@H](C)[C@H](NC(=O)c1cccn1C)C(=O)N(C)[C@H](C[C@@H](OC(C)=O)c1nc(C(=O)N[C@@H](Cc2ccccc2)C[C@H](C)C(=O)OC)cs1)C(C)C`, the growth in the experiment on HCT-15 colon was 12%; in the experiment on HT29 colon, -18.1% (active); in the experiment on SNB-75 CNS, 33.4%; in the experiment on SNB-19 CNS, 35.4%; with U251 CNS it was 12.3%; in the experiment with PC-3 prostate, 21.2%. The growth in the experiment with SK-MEL-5 melanoma was -29.1% (active); in the experiment on UACC-62 melanoma, 40.4%; in the experiment on LOX IMVI melanoma, 15.2%; in the experiment on SK-MEL-28 melanoma it was 68.8%.

Turning to `O=C1C2CC=CCC2C(=O)N1SC(Cl)(Cl)Cl` (stereo not drawn), the growth in the experiment on HCT-15 colon was 67.3%; in the experiment on HT29 colon it was 89.2%; with SNB-75 CNS it was 104%; in the experiment on SNB-19 CNS it was 91.5%; in the experiment on U251 CNS it was 98.8%; with PC-3 prostate, 81.9%. The growth with SK-MEL-5 melanoma is 94.1%; with UACC-62 melanoma, 93.6%; with LOX IMVI melanoma, 78.6%; in the experiment with SK-MEL-28 melanoma it was 132%.

For the compound `CCOc1ccccc1C(=O)OCC(Cl)(Cl)Cl`, the growth is 110% in the experiment with HCT-15 colon; 96.4% in the experiment with HT29 colon; 98.3% in the experiment with SNB-75 CNS; 107% with SNB-19 CNS; 102% in the experiment with U251 CNS; 96.5% in the experiment with PC-3 prostate. In addition, the growth in the experiment with SK-MEL-5 melanoma was 106%; in the experiment with UACC-62 melanoma, 107%; in the experiment with LOX IMVI melanoma it was 104%; in the experiment with SK-MEL-28 melanoma, 118%.

Turning to `O=C(O)c1c(Cl)n(Cc2ccc(O)cc2)c2ccc(O)cc12`, the growth was 118% with HCT-15 colon; 110% in the experiment on HT29 colon; 80.6% in the experiment with SNB-75 CNS; 106% with SNB-19 CNS; 106% in the experiment on U251 CNS; 72.4% in the experiment with PC-3 prostate. The growth with SK-MEL-5 melanoma was 85.8%; in the experiment on UACC-62 melanoma, 98.9%; in the experiment with LOX IMVI melanoma it was 98.8%; with SK-MEL-28 melanoma, 100%.
